Shown are actives, neighbours in structure and some others; about 3.4% of the full set was active somewhere.
FBW7 activator: FBW7 E3 ligase activators, primary screen, biochemical, AlphaScreen, human; AlphaScreen FBW7–phospho-cyclin E peptide binding, activator screen; normalized activity (activation), % at 26.1 µM; 650,000 compounds, 0.13% hits; AID 1259310, 2017; in the data active = normalized activity above about 1.9%;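 also: purified mutant Fbw7 with reduced substrate affinity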
TEAD-YAP block: TEAD-YAP interaction inhibition, primary screen, TEAD-YAP interaction inhibitor project, luminescence, HEK-TIYL cells; TEAD-Gal4/YAP UAS-luciferase luminescence; inhibition, % at 9.12 µM; 640,000 compounds, 1.4% hits; in the data active = inhibition above about 32%;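 also: 0% = median of test compound wells and 100% = reference inhibitor wells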
MITF primary: MITF inhibitors, primary screen, biochemical, AlphaScreen, human. Microphthalmia-associated transcription factor (Homo sapiens), O75030. AlphaScreen MITF homodimerization, bead proximity signal. inhibition, % at 2.6 µM. 650,000 compounds, 0.91% hits. AID 1259374, 2018; in the data active = inhibition above about 50%;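 also: 0% = vehicle wells with protein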
Target sequence (O75030 whole entry, looked up): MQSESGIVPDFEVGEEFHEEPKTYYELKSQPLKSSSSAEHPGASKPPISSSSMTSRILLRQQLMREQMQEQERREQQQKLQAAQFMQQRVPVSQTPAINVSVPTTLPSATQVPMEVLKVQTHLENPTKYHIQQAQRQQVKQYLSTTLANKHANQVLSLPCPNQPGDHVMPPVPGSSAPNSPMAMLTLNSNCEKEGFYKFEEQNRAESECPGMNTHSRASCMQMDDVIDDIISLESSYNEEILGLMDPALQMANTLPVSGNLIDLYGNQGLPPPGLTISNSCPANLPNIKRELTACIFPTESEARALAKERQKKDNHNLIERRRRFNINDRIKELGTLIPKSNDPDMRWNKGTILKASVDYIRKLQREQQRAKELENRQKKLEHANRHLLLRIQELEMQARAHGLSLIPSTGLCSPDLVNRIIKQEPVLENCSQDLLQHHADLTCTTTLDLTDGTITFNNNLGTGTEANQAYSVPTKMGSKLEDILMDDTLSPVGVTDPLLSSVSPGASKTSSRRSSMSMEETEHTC
GPR151 ag: activators of human GPR151, primary screen, cell-based, PathHunter beta-arrestin, luminescence. G-protein coupled receptor 151 (Homo sapiens), Q8TDV0. PathHunter beta-arrestin GPR151 cells. activation, % at 11.2 µM. 650,000 compounds, 1% hits. AID 1508602, 2020; in the data active = activation above about 4.9%;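 also: 0% = median of compound wells and 100% = cells with positive control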
MITF confirm: MITF inhibitors, retest of hits, confirmation, biochemical, AlphaScreen, triplicate | shares compounds with MITF primary | AlphaScreen MITF homodimerization, biotin/His-MITF beads | inhibition, % at 2.6 µM | 4,700 compounds, 16% hits | AID 1259372, 2018;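 active = inhibition above a cutoff derived from the DMSO control wells, cut at about 28% in these data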;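 also: 0% = MITF dimer wells with DMSO only; inhibitors lower the bead chemiluminescence by keeping MITF from dimerizing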
AlphaScreen DR: AlphaScreen optical interference compounds, dose response, counter-screen, biochemical, HTS | shares compounds with MITF primary | AlphaScreen optical interference counterscreen, cell-free | IC50, µM | 480 compounds, 6% hits | AID 1259373, 2018; call rule not given here
AS interf ctr: AlphaScreen optical interference compounds, counter-screen for MITF inhibitor project, biochemical, triplicate; shares compounds with MITF primary; LysRS AlphaScreen counterscreen, signal interference; inhibition, % at 2.6 µM; 4,700 compounds, 7.6% hits; AID 1259376, 2018;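 active = inhibition above a cutoff derived from the DMSO control wells, cut at about 30% in these data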
Numbers without * were called inactive; nt = not tested or not shown.

SMILES | FBW7 activator | TEAD-YAP block | MITF primary | GPR151 ag | MITF confirm | AS interf ctr | others
O=C(Nc1c(F)cccc1F)c1cccc([N+](=O)[O-])c1 | 0 | -2 | -1 | 0 | nt | nt
Cc1ccc(OCCOCCN2CCN(C)CC2)c([N+](=O)[O-])c1 | 0 | -7 | 87* | 0 | 18 | 26
COc1cccc(CN2CCN(C(=O)c3ccc(F)cc3)CC2)c1OC | 0 | 4 | 32 | 3 | nt | nt
COC(F)(C(=O)Oc1cc([N+](=O)[O-])cc2cccnc12)C(F)(F)F (configuration not stated) | -1 | 43* | 95* | 0 | 99* | 101*
Cc1cccc(OCC(=O)Nc2sc3c(c2C#N)CCCC3)c1C | 0 | 11 | 1 | -1 | nt | nt
S=c1[nH]nc(-c2ccccc2)n1/N=C/C=C/c1ccco1 | 0 | -4 | 1 | 1 | nt | nt
COc1cc(OC)cc(C(=O)c2c(N)sc3c2CCCC3)c1 | 0 | 3 | -11 | 0 | nt | nt
CCOC(=O)CCCCC(=O)c1c(C)n(C(=O)c2ccc(N3C(=O)CCC3=O)cc2)c(=O)n1C(=O)c1ccc(N2C(=O)CCC2=O)cc1 | -1 | -8 | 107* | -1 | 107* | 88*
CCN(CC)CCN(C)Cc1cccc2ccccc12 | 0 | 3 | 66* | -1 | -11 | 2
C[N+]1(C)CCc2cc3c(c4c2C1Cc1ccccc1-4)OCO3 (configuration not stated) | 0 | 12 | 7 | 1 | nt | nt
CCC(=O)c1ccccc1OCCN1CCN(Cc2ccccc2)CC1 | 0 | 14 | 66* | 1 | 7 | 3
CCOC(=O)N1CCN(C(=O)C2CCN(Cc3ccc(OC)c(OC)c3)CC2)CC1 | 0 | 2 | 52* | 2 | 8 | 22
COc1ccc(CN(C)CCc2ccccn2)cc1 | 1 | -10 | 83* | 0 | -5 | 0
Cc1ccccc1C(=O)Nc1c2c(nn1-c1ccc([N+](=O)[O-])cc1)CSC2 | 0 | -4 | 61* | 1 | 2 | 9
C=CCOc1ccccc1CN(C)CCc1ccccn1 | 0 | 9 | 65* | 0 | -12 | -7
CCN(CC)CCCNCc1c(F)cccc1Cl | 0 | -3 | 57* | 1 | 19 | 8
O=C(CCCCCn1nnc2ccccc2c1=O)N1CCC(O)(c2cccc(C(F)(F)F)c2)CC1 | 0 | 7 | 74* | 2 | 7 | 2
CN(CCc1ccccn1)Cc1ccncc1 | 0 | 3 | 83* | -1 | 2 | -1
Nc1ccccc1C=NCCN=Cc1ccccc1N | 0 | 15 | 0 | 1 | nt | nt
CCN1CCN(CCOc2ccc3ccccc3c2Br)CC1 | 0 | -2 | 60* | 1 | 14 | 13
O=C(NCCO)c1ccc2nc(-c3ccco3)c(-c3ccco3)nc2c1 | -1 | 7 | 74* | -1 | 83* | 24 | AlphaScreen DR=>6.5
O=C(NCc1nnc(SCC(=O)N2N=C(c3cccs3)CC2c2ccc(F)cc2)n1-c1ccc(F)cc1)c1ccccc1 (configuration not stated) | 0 | 4 | 16 | 1 | nt | nt
Cc1ccc(/C=N/NC(=O)c2ccccc2O)c(O)c1 | 0 | 25 | 9 | 0 | nt | nt
N#CC1=C(N)n2c(s/c(=C\c3ccco3)c2=O)=C(C#N)C1c1ccco1 (configuration not stated) | -1 | 11 | 56* | 0 | 42* | 5 | AlphaScreen DR=>6.5
CCCC1CCC(c2ccc(-c3nc(-c4ccc(C)cc4)no3)cc2)CC1 (configuration not stated) | 0 | 2 | 13 | -3 | nt | nt
SMILES | FBW7 activator | TEAD-YAP block | MITF primary | GPR151 ag | MITF confirm | AS interf ctr | others
CCOC(=O)c1ccc(NC(=S)NNC(=O)c2ccccn2)cc1 | -1 | 6 | 116* | 0 | 114* | 100*
Nc1nc2ccc(OC(F)(F)F)cc2s1 | 0 | -18 | -8 | -2 | nt | nt
O=C(CNCc1ccccn1)NCc1ccc(Cl)cc1 | -1 | 5 | 74* | 1 | 31* | 100*
Fc1ccc2c(c1)nc(NCc1ccccc1)c1nccn12 | 0 | -9 | 13 | -3 | nt | nt
Cc1c(C(=O)OCCOC(C)C)[nH]c2c1C(=O)CC(C)(C)C2 | 0 | -6 | -4 | 1 | nt | nt
CCOC(=O)/C(Br)=N\Nc1ccc(C)cc1 | 0 | -2 | 84* | 0 | 19 | 18
Cc1ccc2c(c1C)C(C)(C)C1(C=Nc3c(ccc4ncccc34)O1)N2C (configuration not stated) | 0 | 3 | 57* | 2 | 52* | 52*
O=[N+]([O-])c1cccc(CN2CCN(S(=O)(=O)Cc3ccccc3)CC2)c1 | 0 | 17 | 31 | 4 | nt | nt
COc1ccc(/C=c2\sc3nc(-c4ccncc4)nn3c2=O)cc1OC | 0 | 12 | 20 | -1 | nt | nt
CC1=NN(c2nnc(C)c(=O)[nH]2)C(=O)C1 | 0 | 7 | 103* | -1 | 83* | 100*
O=C(Nc1ccccn1)c1cc2c(=O)n3ccccc3nc2s1 | 0 | -7 | 8 | 0 | nt | nt
CCc1ccc(Nc2nnc(SCC(=O)Nc3ccc4c(c3)OCCO4)s2)cc1 | 0 | -18 | 3 | 1 | nt | nt
Fc1ccc(CN2CCC(N3CCN(c4ccccc4)CC3)CC2)cc1 | 0 | -2 | 53* | -1 | 6 | 0
CC1(C)CC(=O)C2=C(C1)N(c1ccc(Cl)cc1)C(N)=C(C#N)C2c1ccc(C(C)(C)C)s1 (configuration not stated) | 0 | 8 | 12 | -2 | nt | nt
CCCn1c(/C=N/Nc2nc3ccccc3[nH]2)nc2ccccc21 | 0 | 1 | 17 | 1 | nt | nt
CN1CC(=O)N2CCN(C(=O)c3ccccc3Cl)C[C@@H]2C1=O | 1 | 8 | 54* | 0 | -2 | -4
CCCS(=O)(=O)N1CCN(Cc2ccncc2)CC1 | 0 | 0 | 62* | -1 | 9 | 9
CC(O)CNCCCCOc1ccc2ccccc2c1Br (configuration not stated) | 0 | 3 | 71* | 1 | 53* | 40*
CSc1ccccc1NC(=O)c1cnc2cc(C)ccn2c1=O | 0 | -54 | 2 | 1 | nt | nt
Cc1ccn2cc(-c3cccc(NC(=O)c4ccccc4)c3)nc2c1 | 0 | -52 | 6 | -2 | nt | nt
COc1ccc(CN2CCN(C(=O)c3ccncc3)CC2)c(OC)c1OC | 0 | -8 | 51* | -1 | -2 | -4
O=C(OC1CCCC1=O)c1ccc(N2CCCC2=O)cc1 (configuration not stated) | 0 | -21 | 62* | -2 | 44* | 10 | AlphaScreen DR=>7.2
CC(C)(C)c1ccc(C(=O)N/N=C/c2ccc(O)cc2O)cc1 | 0 | 9 | -51 | 1 | nt | nt
CCCCOc1cccc(OCCCN2CCN(C)CC2)c1 | 0 | 6 | -8 | 0 | nt | nt

Compound activity (PubChem)
